# Assay results published in the supplement of paper PMC6607015.
# Where a name gives a salt, the structure may show the parent alone.
# Key:
# Settings in all cases: compound concentration in added solution (µM; 5 µl added to 20 µl cells): 10; 18 h
# A431 [1] = test: LBPA endosome anti-LBPA integrated intensity (sum per cell), Z-score; higher = more LBPA staining
# Summary of the method: (§1)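 The data are Z-scores, normalised in AcuityXpress, of integrated LBPA or filipin intensity in each cell, either whole-cell or restricted to LBPA endosomes. HeLa MZ or A431 cells, 3,500 per well in 20 µl, were seeded onto 5 µl of 10 µM compound solution in duplicate 384-well plates and incubated 18 h. Fixed cells were stained and imaged, with intensities extracted by MetaXpress segmentation.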
# HeLa MZ [2] = test: as above
# Summary of the method: as §1
# A431 [3] = test: whole-cell filipin (free cholesterol) integrated intensity, Z-score; higher = more cholesterol staining
# Summary of the method: as §1
# HeLa MZ [4] = test: as above
# Summary of the method: as §1
# A431 [5] = test: filipin (cholesterol) integrated intensity within LBPA endosomes, Z-score; higher = more cholesterol in LBPA endosomes
# Summary of the method: as §1
# HeLa MZ [6] = test: as above
# Summary of the method: as §1
Compound,LBPA endosome anti-LBPA integrated intensity (z-score) (A431 [1]),LBPA endosome anti-LBPA integrated intensity (z-score) (HeLa MZ [2]),whole-cell filipin (z-score) (A431 [3]),whole-cell filipin (z-score) (HeLa MZ [4]),filipin (z-score) (A431 [5]),filipin (z-score) (HeLa MZ [6])
CN1CCCN(C(c2ccccc2)c2ccc(Cl)cc2)CC1 (stereo not drawn) [Homochlorcyclizine dihydrochloride],2.75,1.74,0.946,-0.527,2.1,1.46
Cc1nnc(SCC2=C(C(=O)O)N3C(=O)[C@@H](NC(=O)Cn4cnnn4)[C@H]3SC2)s1 [Cefazolin sodium salt],-0.481,-0.611,-0.424,-0.218,-0.384,-0.417
CCN(CC)CCOCCOC(=O)C1(c2ccccc2)CCCC1 [Carbetapentane citrate],0.618,1.63,0.819,0.39,0.894,0.461
Cc1cn[nH]c1 [Fomepizole],-0.605,-0.603,-0.686,-0.874,-0.557,-0.633
COC(=O)C1=C(C)NC(C)=C(C(=O)OCC(C)C)C1c1ccccc1[N+](=O)[O-] (stereo not drawn) [Nisoldipine],0.222,1.99,0.622,0.224,-0.263,-0.481
Cc1cc2c(cc1S(N)(=O)=O)S(=O)(=O)CCC2 [Meticrane],-0.412,-0.455,-0.803,-0.699,-0.464,-0.558
CC(=O)Oc1ccccc1C(=O)O [Acetylsalicylic acid],-0.437,-1.33,-0.0786,-0.536,-0.409,-0.51
CCN(CC)CCOC(=O)C1(c2ccc([N+](=O)[O-])cc2)CCCC1 [Nitrocaramiphen hydrochloride],-0.558,0.568,-0.0743,-0.278,-0.346,-0.0224
CN(C)CCOC1=Cc2ccccc2Sc2ccc(Cl)cc21 [Zotepine],3.49,1.41,1.18,-0.352,3.08,1.71
Cc1ccc(/C(=C\CN2CCCC2)c2ccccn2)cc1 [Triprolidine hydrochloride],-0.168,0.494,-0.873,-0.689,-0.378,-0.0781
CCN(CC)CCCC(C)Nc1ccnc2cc(Cl)ccc12 (stereo not drawn) [Chloroquine diphosphate],3.38,2.38,0.0406,0.105,0.896,1.26
COc1cc2nc(N3CCN(C(=O)C4CCCO4)CC3)nc(N)c2cc1OC (stereo not drawn) [Terazosin hydrochloride],-0.178,0.906,-0.323,-0.357,-0.379,0.00198
CO[C@@]1(NC(=O)CSCC#N)C(=O)N2C(C(=O)O)=C(CSc3nnnn3C)CS[C@@H]21 [Cefmetazole sodium salt],-0.329,0.139,-0.215,-0.0972,-0.434,-0.479
O=C(CCCN1CCC(O)(c2ccc(Cl)cc2)CC1)c1ccc(F)cc1 [Haloperidol],2.66,2.75,1.61,0.834,2.42,2.21
COc1ccc2[nH]c([S+]([O-])Cc3ncc(C)c(OC)c3C)nc2n1 (stereo not drawn) [Tenatoprazole],-0.331,0.434,-0.478,0.112,-0.438,-0.258
Cc1ccc(C)c(OCCCC(C)(C)C(=O)O)c1 [Gemfibrozil],-0.639,-0.782,-0.695,-0.706,-0.635,-0.699
NS(=O)(=O)c1cc2c(cc1Cl)NC(CC1CCCC1)NS2(=O)=O (stereo not drawn) [Cyclopenthiazide],-0.58,-0.971,-0.203,-0.467,-0.442,-0.628
CC(=O)OCC(=O)[C@@]1(OC(C)=O)[C@@H](C)C[C@H]2[C@@H]3C[C@H](F)C4=CC(=O)C=C[C@]4(C)[C@@]3(F)[C@@H](O)C[C@@]21C [Diflorasone Diacetate],-0.283,-0.262,-0.254,-0.816,-0.354,-0.539
"CN1[C@@H]2CC[C@H]1C[C@@H](OC(=O)C(O)c1ccccc1)C2 (mixture of isomers) [Homatropine hydrobromide (R,S)]",-0.625,-0.216,-0.825,-0.838,-0.591,-0.57
COCCOC(=O)C1=C(C)NC(C)=C(C(=O)OC(C)C)C1c1cccc([N+](=O)[O-])c1 (stereo not drawn) [Nimodipine],-0.345,0.468,0.0525,0.629,-0.323,-0.286
CN1CCN(c2c(F)cc3c(=O)c(C(=O)O)cn(CCF)c3c2F)CC1 [Fleroxacin],-0.492,-0.0484,-0.0639,0.23,-0.354,-0.239
O=C(N/N=C/c1ccc([N+](=O)[O-])o1)c1ccc(O)cc1 [Nifuroxazide],-0.723,-1.67,-0.848,-0.476,-0.646,-0.646
COc1ccc(C(=O)c2ccccc2O)c(O)c1 [Dioxybenzone],-0.417,0.711,-0.27,0.232,-0.379,-0.234
CO[C@H]1/C=C/O[C@@]2(C)Oc3c(C)c(O)c4c(O)c(c5c(nc6cc(C)ccn65)c4c3C2=O)NC(=O)/C(C)=C\C=C\[C@H](C)[C@H](O)[C@@H](C)[C@@H](O)[C@@H](C)[C@H](OC(C)=O)[C@@H]1C [Rifaximin],-0.465,-0.154,0.151,0.344,-0.307,-0.143

Compound,LBPA endosome anti-LBPA integrated intensity (z-score) (A431 [1]),LBPA endosome anti-LBPA integrated intensity (z-score) (HeLa MZ [2]),whole-cell filipin (z-score) (A431 [3]),whole-cell filipin (z-score) (HeLa MZ [4]),filipin (z-score) (A431 [5]),filipin (z-score) (HeLa MZ [6])
O=C(NCCO[N+](=O)[O-])c1cccnc1 [Nicorandil],-0.51,-0.536,-0.699,-0.868,-0.497,-0.545
O=C1NCCN1c1ncc([N+](=O)[O-])s1 [Niridazole],-0.413,0.107,-0.918,-0.144,-0.517,-0.432
C#C[C@]1(O)CC[C@H]2[C@@H]3CCc4cc(O)ccc4[C@H]3CC[C@@]21C [Ethinylestradiol],-0.522,-1.4,-0.139,-0.678,-0.442,-0.49
COc1ccc(Cl)cc1C(=O)NCCc1ccc(S(=O)(=O)NC(=O)NC2CCCCC2)cc1 [Glibenclamide],-0.686,-1.35,-0.573,0.104,-0.559,-0.567
CCCCN1CCCCC1C(=O)Nc1c(C)cccc1C (stereo not drawn) [Bupivacaine hydrochloride],-0.317,-0.117,-0.729,-0.969,-0.543,-0.511
COc1ccc(-c2ccc(=N)n(CCCC(=O)O)n2)cc1 [Gabazine bromide],-0.561,-0.0518,-0.811,-0.576,-0.574,-0.549
CCOc1nc2cccc(C(=O)O)c2n1Cc1ccc(-c2ccccc2-c2nnn[nH]2)cc1 [Candesartan],-0.346,0.346,0.0521,0.386,-0.389,-0.218
Cc1cccc(C)c1NC(=O)C1CCCCN1C (stereo not drawn) [Mepivacaine hydrochloride],-0.256,0.0426,0.297,0.327,-0.328,-0.202
CSc1ccc2c(c1)N(CCC1CCCCN1C)c1ccccc1S2 (stereo not drawn) [Thioridazine hydrochloride],1.04,0.375,-0.796,-0.81,1.25,1.45
COC(=O)N/N=C/c1c[n+]([O-])c2ccccc2[n+]1[O-] [Carbadox],-0.532,-0.164,-0.439,-0.327,-0.53,-0.532
CN(C)[C@@H]1C(O)=C(C(N)=O)C(=O)[C@@]2(O)C(O)=C3C(=O)c4c(O)ccc(Cl)c4[C@@H](O)[C@H]3C[C@@H]12 [Demeclocycline hydrochloride],-0.567,-1.25,-0.566,-1.1,-0.465,-0.672
N=C(N)NCc1cccc(I)c1 [Iobenguane sulfate],-0.605,-1.1,-0.881,-0.23,-0.54,-0.449
CC(=O)CC(c1ccc([N+](=O)[O-])cc1)c1c(O)c2ccccc2oc1=O (stereo not drawn) [Acenocoumarol],-0.507,-0.33,-0.704,-0.387,-0.49,-0.482
NNCCc1ccccc1 [Phenelzine sulfate],-0.403,-0.966,-0.414,-0.115,-0.439,-0.425
COCCCC/C(=N\OCCN)c1ccc(C(F)(F)F)cc1 [Fluvoxamine maleate],0.482,2.11,1.69,0.282,0.839,0.935
CCC1(c2ccccc2)C(=O)NCNC1=O [Primidone],-0.559,-0.0866,-0.586,-0.472,-0.509,-0.574
c1ccc2c(c1)CCCc1cc(NCCN3CCOCC3)nnc1-2,-0.68,-0.691,-0.665,-0.162,-0.491,-0.0973
C#C[C@]1(OC(C)=O)CC[C@H]2[C@@H]3CCC4=C[C@@H](OC(C)=O)CC[C@@H]4[C@H]3CC[C@@]21C [Ethynodiol diacetate],-0.254,0.88,0.227,0.371,-0.191,-0.00334
O=C1OC(CN2CCOCC2)CN1/N=C/c1ccc([N+](=O)[O-])o1 (stereo not drawn) [Furaltadone hydrochloride],-0.539,-0.499,-0.319,-0.322,-0.493,-0.666
Cc1ccc(S(=O)(=O)NC(=O)NN2CCCCCC2)cc1 [Tolazamide],-0.639,-1.11,-0.852,-0.547,-0.571,-0.672
C[C@]12CC[C@@H]3c4ccc(O)cc4C[C@@H](CCCCCCCCC[S+]([O-])CCCC(F)(F)C(F)(F)F)[C@H]3[C@@H]1CC[C@@H]2O (stereo partly drawn) [Fulvestrant],1.44,1.71,1.52,1.48,1.64,2.16
C[N+]1(CCCCC[N+]2(C)CCCC2)CCCC1 [Pentolinium bitartrate],-0.453,-0.278,-0.653,-0.161,-0.437,-0.405
CS(=O)(=O)c1ccc(C2=C(c3ccccc3)C(=O)OC2)cc1 [Rofecoxib],-0.672,-1.7,-1.07,-0.451,-0.59,-0.599
C=C1/C(=C\C=C2/CCC[C@]3(C)[C@@H]([C@H](C)CCCC(C)C)CC[C@@H]23)C[C@@H](O)C[C@@H]1O [Alfacalcidol],0.0439,-0.204,-0.362,-0.701,-0.145,-0.743
